The record followed here is PubChem BioAssay (NCI).

SMILES strings stand for the structures. “And” between values parts separate entries of the source, which are not always exact repeats. Equal values may be shown once. About 83,000 compounds went through this panel and 20% of them were active in at least one assay; those are over-represented in the sample as a whole.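 Cell lines were cultured in 96-well plates, exposed to a single compound concentration, and assessed for percent growth 48 hours later.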 The source made the active and inactive calls. How the source made its calls: active means growth percent below 10; inactive means the rest.

Holding throughout (experiment): NCI-60 one-dose screen, 48 h (100 = growth as untreated, 0 = no growth, -100 = all killed)
The subject of assay [1] is DU-145 prostate.
Assay [2] concerns K-562 leukemia.
For assay [3], the system named is MALME-3M melanoma.
Assay [4] concerns MDA-MB-231 breast.
The test system of assay [5] is RXF 393 renal.
In assay [6] the test system is SF-268 CNS.
For assay [7], the system named is SF-295 CNS.
Assay [8] has as its system SF-539 CNS.
For assay [9], the system named is UACC-257 melanoma.
Assay [10] concerns M14 melanoma.

As for `O=[N+]([O-])c1ccc(/C=N\NC(=S)Nc2ccc(F)cc2)cc1`, the growth in assay [1] (10 µM unless noted) was 102% (inactive) and 87.1% (inactive); in assay [2] (10 µM unless noted), 104% (inactive); in [3] (10 µM unless noted) it was 92.6% (inactive); in assay [4] (10 µM unless noted), 77.5% (inactive) and 77.6% (inactive); in assay [5] (10 µM unless noted), 98% (inactive) and 105% (inactive); in [6] (10 µM unless noted) it was 102% (inactive) and 99.8% (inactive). In addition, the growth in assay [7] (10 µM unless noted) is 102% (inactive); in [8] (10 µM unless noted), 102% (inactive) and 58.6% (inactive); in assay [9] (10 µM unless noted), 91.4% (inactive) and 104% (inactive).

As to `CCN(CC)CCC(CNc1ccnc2cc(Cl)ccc12)c1ccc(OC)cc1` (stereo not given), the growth in assay [1] (10 µM unless noted) is 84.7% (inactive) and 96.7% (inactive); in assay [2] (10 µM unless noted), 6.83% (active) and 1.92% (active); in assay [3] (10 µM unless noted), -69.1% (active) and -65.7% (active); in assay [4] (10 µM unless noted), 33.1% (inactive) and 44.1% (inactive); in [5] (10 µM unless noted) it was 33.6% (inactive) and 38.1% (inactive); in assay [6] (10 µM unless noted), 75.9% (inactive) and 76.8% (inactive). Moreover, the growth was 46.5% (inactive) and 1.95% (active) in assay [7] (10 µM unless noted); -80.6% (active) and -66.8% (active) in assay [8] (10 µM unless noted); -70% (active) and -74.4% (active) in assay [9] (10 µM unless noted).

For the compound `Nc1n[nH]c(=S)n1-c1ccc(Cl)cc1`, the growth in [1] (10 µM unless noted) was 108% (inactive); in assay [2] (10 µM unless noted), 102% (inactive); in assay [3] (10 µM unless noted) it was 102% (inactive); in assay [4] (10 µM unless noted), 112% (inactive); in assay [5] (10 µM unless noted), 96.7% (inactive); in [6] (10 µM unless noted), 100% (inactive). Moreover, the growth in [7] (10 µM unless noted) is 148% (inactive); in assay [8] (10 µM unless noted), 93% (inactive); in assay [9] (10 µM unless noted), 93.5% (inactive).

As to `O=[N+]([O-])c1ccc(Oc2ccccc2)cc1`, the growth in assay [1] (10 µM unless noted) was 117% (inactive) and 127% (inactive); in assay [2] (10 µM unless noted), 118% (inactive) and 123% (inactive); in assay [3] (10 µM unless noted), 106% (inactive) and 124% (inactive); in [4] (10 µM unless noted) it was 109% (inactive) and 136% (inactive); in assay [5] (10 µM unless noted), 117% (inactive) and 118% (inactive); in [6] (10 µM unless noted), 106% (inactive) and 99.4% (inactive). The growth in [7] (10 µM unless noted) is 95.4% (inactive) and 121% (inactive); in assay [8] (10 µM unless noted) it was 104% (inactive) and 98.1% (inactive); in assay [9] (10 µM unless noted), 108% (inactive) and 91.7% (inactive).

Turning to `CN1C(=O)C(N=Nc2ccc([N+](=O)[O-])cc2)SC1=S` (stereo not given), the growth in assay [1] (10 µM unless noted) is 90.7% (inactive) and 89.2% (inactive); in assay [2] (10 µM unless noted), 43.1% (inactive); in assay [3] (10 µM unless noted) it was 80.1% (inactive) and 99.9% (inactive); in assay [4] (10 µM unless noted), 76.7% (inactive) and 87% (inactive); in assay [5] (10 µM unless noted), 80% (inactive) and 94.2% (inactive); in assay [6] (10 µM unless noted) it was 65.2% (inactive) and 67.6% (inactive). Besides, the growth in assay [7] (10 µM unless noted) was 185% (inactive) and 46.3% (inactive); in assay [8] (10 µM unless noted), 67.2% (inactive) and 68.2% (inactive); in [9] (10 µM unless noted), 76.3% (inactive) and 84.2% (inactive).

For the compound `O=C(O)c1sccc1O`, the growth in assay [1] (10 µM) was 83.1% (inactive); in assay [1] (100 µM) it was 40.3% (inactive); in assay [2] (10 µM) it was 60.5% (inactive); in [2] (100 µM), 5.69% (active); in [3] (10 µM), 103% (inactive); in assay [3] (100 µM), 78.8% (inactive). In addition, the growth was 40.8% (inactive) in assay [4] (10 µM); 27.7% (inactive) in assay [4] (100 µM); 84.6% (inactive) in [5] (10 µM); 52.1% (inactive) in assay [5] (100 µM); 71.6% (inactive) in [6] (10 µM); 26% (inactive) in assay [6] (100 µM). The growth in [7] (10 µM) was 76.6% (inactive); in assay [7] (100 µM), 31.2% (inactive); in assay [8] (10 µM), 85.4% (inactive); in assay [8] (100 µM) it was 23.5% (inactive); in assay [9] (10 µM), 85.3% (inactive); in [9] (100 µM) it was 51.5% (inactive).

With `COc1ccc(S(=O)(=O)N2CCOCC2)cc1NC(=O)c1[nH]c(C)c2c1CCCCC2=O`, the growth in assay [1] (10 µM unless noted) is 107% (inactive) and 81.5% (inactive); in assay [2] (10 µM unless noted) it was 105% (inactive) and 46.1% (inactive); in assay [3] (10 µM unless noted), 103% (inactive) and 53.9% (inactive); in assay [4] (10 µM unless noted), 110% (inactive) and 44.6% (inactive); in assay [5] (10 µM unless noted), 109% (inactive) and 37.7% (inactive); in assay [6] (10 µM unless noted), 98.5% (inactive) and 72.1% (inactive). The growth is 100% (inactive) and 60.7% (inactive) in assay [7] (10 µM unless noted); 95.4% (inactive) and 43.6% (inactive) in assay [8] (10 µM unless noted); 101% (inactive) and 58.7% (inactive) in [9] (10 µM unless noted).

`Nc1ccccc1SC1CC(=O)N(c2cccc3ccccc23)C1=O` (stereo not given): the growth in [1] (10 µM unless noted) was 111% (inactive); in assay [2] (10 µM unless noted), 90.2% (inactive); in [3] (10 µM unless noted), 101% (inactive); in assay [4] (10 µM unless noted) it was 91.9% (inactive); in assay [5] (10 µM unless noted), 93% (inactive); in [6] (10 µM unless noted), 98.1% (inactive). In addition, the growth was 94.7% (inactive) in assay [7] (10 µM unless noted) and 95.6% (inactive) in assay [8] (10 µM unless noted).

For `COc1ccc(Cl)cc1C(=O)NCCc1ccc(S(=O)(=O)NC(=O)NC2CCCCC2)cc1`, the growth in assay [1] (10 µM) is 124% (inactive) and 120% (inactive); in assay [1] (100 µM), 79.8% (inactive); in assay [2] (10 µM) it was 102% (inactive); in assay [2] (100 µM), 66.6% (inactive); in assay [3] (10 µM), 126% (inactive) and 96.5% (inactive); in assay [3] (100 µM), 71.9% (inactive). Also, the growth in assay [4] (10 µM) is 96.7% (inactive) and 105% (inactive); in assay [4] (100 µM), 61.9% (inactive); in [5] (10 µM) it was 110% (inactive) and 104% (inactive); in assay [5] (100 µM) it was 51.6% (inactive); in assay [6] (10 µM), 113% (inactive) and 105% (inactive); in assay [6] (100 µM), 74.3% (inactive). Moreover, the growth is 90.2% (inactive) and 105% (inactive) in assay [7] (10 µM); 74% (inactive) in assay [7] (100 µM); 113% (inactive) and 102% (inactive) in assay [8] (10 µM); 68.8% (inactive) in assay [8] (100 µM); 106% (inactive) in [9] (10 µM); 85.9% (inactive) in [9] (100 µM). Further, the growth in assay [10] (10 µM) was 113% (inactive) and 104% (inactive); in assay [10] (100 µM), 67.9% (inactive).
